± gives the standard deviation of the averaged measurements.
What was measured:
Settings in all cases: concentration: 10 µM; 24 h
[1] = system: HCC1569; assay: cell number relative to DMSO (% of DMSO); higher = more cells (less growth inhibition / toxicity)
Method in brief: (§1)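 HCC1569 and TDF cells were seeded at 800 per well in 384-well plates in RPMI with 10% FBS and treated with compounds at 10 µM for 24 h at 37 °C, in triplicate. After fixation in 3.7% formaldehyde, cells were stained with a rabbit anti-H1.0 antibody, an AlexaFluor 647 secondary and DAPI, and six fields per well were imaged at ×10. H1.0 nuclear intensity or cell number is given as percent of the plate control, using the median of replicates, with HCC1569 values smoothed for positional effects.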

[2] = system: TDF; assay: as above
Method in brief: as §1

[3] = system: TDF; assay: H1.0 immunofluorescence intensity relative to DMSO (% of DMSO); higher = stronger H1.0 induction, active = 120 or more
Method in brief: as §1

[4] = system: HCC1569; assay: H1.0 immunofluorescence intensity relative to DMSO (% of DMSO); higher = stronger H1.0 induction, active = 140 or more
Method in brief: as §1
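For H1.0 immunofluorescence intensity relative to DMSO in this document: TDF is a line of transformed human dermal fibroblasts of mesenchymal origin.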
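For cell number relative to DMSO in this document: TDF denotes transformed human dermal fibroblasts of mesenchymal origin.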

CCCNCC(O)COc1ccccc1C(=O)CCc1ccccc1 (stereo unspecified) [Propafenone]
cell number [1]: 103
cell number [2]: 101
H1.0 immunofluorescence intensity [3]: 92.6 (inactive)
H1.0 immunofluorescence intensity [4]: 103 (inactive)

NC(=O)c1ccc(-c2nc(-c3ccc4c(c3)OCO4)c(-c3ccccn3)[nH]2)cc1
cell number [1]: 95.7
cell number [2]: 106
H1.0 immunofluorescence intensity [3]: 95.9 (inactive)
H1.0 immunofluorescence intensity [4]: 136 (inactive)

CN1C(CC(=O)c2ccccc2)CCCC1CC(O)c1ccccc1 (stereo unspecified) [Lobeline]
cell number [1]: 103
cell number [2]: 102
H1.0 immunofluorescence intensity [3]: 94.9 (inactive)
H1.0 immunofluorescence intensity [4]: 99.8 (inactive)

CC(C)C(=O)Nc1ccc([N+](=O)[O-])c(C(F)(F)F)c1 [Flutamide]
cell number [1]: 81.3 ± 22
cell number [2]: 66.1 ± 48
H1.0 immunofluorescence intensity [3]: 112 (inactive)
H1.0 immunofluorescence intensity [4]: 135 (inactive)

O=C(Nc1ccc(S(=O)(=O)Nc2nccs2)cc1)C(c1ccccc1)c1ccccc1
cell number [1]: 93.6
cell number [2]: 105
H1.0 immunofluorescence intensity [3]: 86 (inactive)
H1.0 immunofluorescence intensity [4]: 108 (inactive)

CCC(C)C(O)C(C)C(=O)C(C)C=C(C)CC(C)C1OC(=O)C1CC (stereo unspecified) [Ebelactone B]
cell number [1]: 102
cell number [2]: 104
H1.0 immunofluorescence intensity [3]: 99.9 (inactive)
H1.0 immunofluorescence intensity [4]: 89.2 (inactive)

COc1ccc2ccc(=O)oc2c1CC=C(C)C [Osthole]
cell number [1]: 97.3
cell number [2]: 92.5
H1.0 immunofluorescence intensity [3]: 103 (inactive)
H1.0 immunofluorescence intensity [4]: 99.9 (inactive)

CC(Cc1ccc(O)c(O)c1)(NN)C(=O)O (stereo not drawn) [S-(-)-Carbidopa]
cell number [1]: 106
cell number [2]: 112
H1.0 immunofluorescence intensity [3]: 91.7 (inactive)
H1.0 immunofluorescence intensity [4]: 90 (inactive)

CN(C)CCC=C1c2ccccc2Sc2ccc(Cl)cc21.Cl [Chlorprothixene hydrochloride]
cell number [1]: 90.2
cell number [2]: 106
H1.0 immunofluorescence intensity [3]: 116 (inactive)
H1.0 immunofluorescence intensity [4]: 127 (inactive)

COc1ccc2cc1Oc1ccc(cc1)CC1c3c(cc4c(c3Oc3cc5c(cc3OC)CCN(C)C5C2)OCO4)CCN1C (stereo unspecified) [Cepharanthine]
cell number [1]: 95.3
cell number [2]: 83
H1.0 immunofluorescence intensity [3]: 108 (inactive)
H1.0 immunofluorescence intensity [4]: 129 (inactive)

O=C1CSC(c2cccc(Br)c2)N1c1cc(Cl)ccc1O (stereo unspecified)
cell number [1]: 102
cell number [2]: 96.5
H1.0 immunofluorescence intensity [3]: 94.8 (inactive)
H1.0 immunofluorescence intensity [4]: 103 (inactive)

O=C(O)CN(CCOCCOCCN(CC(=O)O)CC(=O)O)CC(=O)O
cell number [1]: 99.4
cell number [2]: 105
H1.0 immunofluorescence intensity [3]: 90.3 (inactive)
H1.0 immunofluorescence intensity [4]: 88.9 (inactive)

Nc1ncnc2c1nc(Br)n2C1OC2COP(=O)([O-])OC2C1O.[Na+] (stereo unspecified) [8-Bromo-cAMP sodium]
cell number [1]: 104
cell number [2]: 110
H1.0 immunofluorescence intensity [3]: 95.5 (inactive)
H1.0 immunofluorescence intensity [4]: 90.3 (inactive)

S=C(NCc1ccc2c(c1)OCO2)N1CCN(c2ncnc3c2oc2ccccc23)CC1
cell number [1]: 65.5
cell number [2]: 72.6
H1.0 immunofluorescence intensity [3]: 103 (inactive)
H1.0 immunofluorescence intensity [4]: 132 (inactive)

C[N+](C)(C)CCO.[Br-] [Choline bromide]
cell number [1]: 104
cell number [2]: 108
H1.0 immunofluorescence intensity [3]: 96.9 (inactive)
H1.0 immunofluorescence intensity [4]: 98 (inactive)

CCCCCCCCC=CCCCCCCCCCCCCCC(=O)O [15(Z)-Tetracosenoic acid]
cell number [1]: 103
cell number [2]: 98.8
H1.0 immunofluorescence intensity [3]: 94.8 (inactive)
H1.0 immunofluorescence intensity [4]: 99.1 (inactive)

CC(C)c1[nH]n(-c2c(Cl)cccc2Cl)c2nc(Cc3ccc(OCCO)cc3)nc(=O)c1-2 [Cdk/Crk Inhibitor]
cell number [1]: 55
cell number [2]: 26.7
H1.0 immunofluorescence intensity [3]: 131 (active)
H1.0 immunofluorescence intensity [4]: 143 (active)

CCC(NC(C)C)C(O)c1ccc(O)c(O)c1.CS(=O)(=O)O (stereo unspecified) [Isotharine mesylate]
cell number [1]: 103
cell number [2]: 112
H1.0 immunofluorescence intensity [3]: 92.8 (inactive)
H1.0 immunofluorescence intensity [4]: 91.5 (inactive)

Cc1coc2c1C(=O)C(=O)c1c-2ccc2c1CCCC2(C)C [Tanshinone IIA]
cell number [1]: 85.3 ± 2.9
cell number [2]: 45.7 ± 6
H1.0 immunofluorescence intensity [3]: 113 (inactive)
H1.0 immunofluorescence intensity [4]: 114 (inactive)

CN(Cc1ccc(C(C)(C)C)cc1)Cc1cccc2ccccc12 [Butenafine]
cell number [1]: 101
cell number [2]: 92.9
H1.0 immunofluorescence intensity [3]: 104 (inactive)
H1.0 immunofluorescence intensity [4]: 100 (inactive)

O=C(NCCCCCCNC(=O)ON=C1CCCCC1)ON=C1CCCCC1
cell number [1]: 96.6
cell number [2]: 100
H1.0 immunofluorescence intensity [3]: 98 (inactive)
H1.0 immunofluorescence intensity [4]: 97.1 (inactive)

Cl.O=C(O)C1=CCCN(CCON=C(c2ccccc2)c2ccccc2)C1 [NO-711 hydrochloride]
cell number [1]: 100
cell number [2]: 93.9
H1.0 immunofluorescence intensity [3]: 94.2 (inactive)
H1.0 immunofluorescence intensity [4]: 97.9 (inactive)

CC(CCc1ccc(O)cc1)NCCc1ccc(O)c(O)c1.Cl (stereo unspecified) [Dobutamine.HCl]
cell number [1]: 104
cell number [2]: 111
H1.0 immunofluorescence intensity [3]: 83.4 (inactive)
H1.0 immunofluorescence intensity [4]: 105 (inactive)

Cn1c(=O)c2[nH]c(C3CCCC3)nc2n(C)c1=O [8-Cyclopentyl-1,3-dimethylxanthine]
cell number [1]: 97.7
cell number [2]: 99.4
H1.0 immunofluorescence intensity [3]: 98.6 (inactive)
H1.0 immunofluorescence intensity [4]: 102 (inactive)

Source: the supplement of paper PMC7156485
